{"source": "PubChem BioAssay (NCI)", "note": "The panel holds about 83,000 compounds, 20% with a hit somewhere; the sample as a whole holds those more often.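 Method: cells in 96-well plates; compound added at one concentration; 48 h incubation; percent growth measured; values under 10 scored active.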 Values without a mark were called inactive. Activity calls are given as the source filed them."}
{"system": "HCC-2998 colon", "assay": "NCI-60 one-dose screen, 48 h (100 = growth as untreated, 0 = no growth, -100 = all killed)", "settings": "10 µM", "protocol": "Growth inhibition of the HCC-2998 human tumor cell line is measured as a screen for anti-cancer activity. Cells are grown in 96 well plates and exposed to the test compound for 48 hours. Compounds are tested at a single concentration, which is 10^-5 M for most compounds. The reported endpoint is percent growth (GI% or GIPRCNT), where numbers from 0 - 100% represent growth inhibition, and numbers from -100% - 0 represent cell death. For example, a value of 40 represents 60% growth inhibition. A value of 0 means no net growth occurred over the course of the experiment. A value of -40 indicates 40% of cells at the beginning of the experiment died by the end of the experiment. A value of -100 means all cells are dead at the end of the experiment.\nNCI-60 Human Tumor Cell Lines Screen was performed using the standard one-dose NCI protocol, which is described in more detail at https://dtp.cancer.gov/discovery_development/nci-60/default.htm.\nCompounds with GIPRCNT values below 10 were considered active. Activity score was based on GIPRCNT using the following formula: […]\nScore is 0 for GIPRCNT values of 100 or above, 50 for GIPRCNT values of 0, and 100 for GIPRCNT values of -100."}
{"smiles": "O=C1C=C(Nc2ccc([N+](=O)[O-])cc2)c2ccccc2C1=O", "growth": "72.4%"}
{"smiles": "CCN1C(=O)/C(=C/C=C/N(C)c2ccccc2)SC1=S", "growth": "93.6%"}
{"smiles": "CCOC(=O)/C(=C/c1ccc(OC)cc1)N(CC)CC", "growth": "111%"}
{"smiles": "CCN(CC)C(=O)/C=C(/C)c1ccccc1", "growth": "88.6%"}
{"smiles": "OCC(O)C(O)C(O)C(O)/C=N/O", "note": "(stereo not given)", "growth": "102%"}
{"smiles": "CC1=C(/C=C/C(C)=C/C=C/C(C)=C/CO)C(C)(C)CCC1", "growth": "108%"}
{"smiles": "CS(=O)CC1=NC(=N)N=C1CS(C)=O", "note": "(stereo not given)", "growth": "104%"}
{"smiles": "Cc1ncc(C#N)c(N)n1", "growth": "102%"}
{"smiles": "O=[N+]([O-])c1ccc(CO)cc1", "growth": "96.1%"}
{"smiles": "O=C1C[C@H](c2ccccc2)[C@H](c2ccccc2)C1", "growth": "104%"}
{"smiles": "OCCN(CCO)C(=S)S", "growth": "113%"}
{"smiles": "NC(=O)c1ccc(N=C(N)N=C(N)N)cc1", "growth": "97.7%"}
{"smiles": "O=C1C=CC2=C3c4cc(O)c(O)cc4CC3(O)COC2=C1O", "note": "(stereo not given)", "growth": "-35.6% (active)"}
{"smiles": "O=C(O)CSCSCC(=O)O", "growth": "109%"}
{"smiles": "COS(=O)(=O)c1ccc(Br)cc1", "growth": "99.8%"}
{"smiles": "CC(C)NC(=O)OCc1c(COC(=O)NC(C)C)c(-c2ccc(Cl)c(Cl)c2)n2c1SCC2", "growth": "72.8%"}
{"smiles": "CC(C)C(C#N)(C(C)C)C(C)C", "growth": "110%"}
{"smiles": "Cc1cc(N2CCC(N3CCCC3)CC2)nc(/N=C(\\N)Nc2ccc(Cl)c(Cl)c2)n1", "growth": "-82.2% (active)"}
{"smiles": "S=c1[nH]ccn1-c1ccccc1Cl", "growth": "113%"}
{"smiles": "COc1cc([C@@H]2c3cc4c(cc3[C@H](O)[C@H]3COC(=O)[C@H]23)OCO4)cc(OC)c1OC", "growth": "-4.87% (active)"}
{"smiles": "CCCCC1(CC)COC(CCC)OC1", "note": "(stereo not given)", "growth": "98.1%"}
{"smiles": "CCCCCCCCCCCCCCCCC1CC(=O)OC1=O", "note": "(stereo not given)", "growth": "114%"}
{"smiles": "CCN(CC)c1ccc2nc3ccc(=[N+](CC)CC)cc-3oc2c1", "growth": "40.3%"}
{"smiles": "CCC(C)(O)c1ccc(C)cc1", "note": "(stereo not given)", "growth": "105%"}
{"smiles": "COc1cccc(COC(=O)Nc2ccccc2)c1OC", "growth": "102%"}
{"smiles": "Cc1ccc(C(=O)N/N=C/c2ccc3c(c2)OCO3)cc1", "growth": "96%"}
{"smiles": "C#Cc1cccc(NC(=O)c2ccc(Cl)cc2Cl)c1", "growth": "113%"}
{"smiles": "CC1OC(Oc2c(-c3ccc(O)c(O)c3)oc3cc(O)cc(O)c3c2=O)C(O)C(O)C1O", "note": "(stereo not given)", "growth": "110%"}
{"smiles": "Cc1ccc(C)n1-c1ccsc1C(=O)NNC(=O)CCl", "growth": "116%"}
{"smiles": "O=C1NC(=O)C2C(=O)NC(=O)C1C21CCc2ccccc21", "note": "(stereo not given)", "growth": "115%"}
{"smiles": "N#CCCN(CCCN1CCOCC1)CN1C(=O)c2ccccc2C1=O", "growth": "101%"}
{"smiles": "CC(C)=NNC(N)=S", "growth": "105%"}
{"smiles": "O=c1[nH]nc(SC2CCCCC2)c(=O)[nH]1", "growth": "92%"}
{"smiles": "CCNc1nc2c(cnn2C)c(=O)[nH]1", "growth": "105%"}
{"smiles": "CC(=O)c1ccc(N=C(C#N)C2=C(O)c3ccccc3C2=O)cc1", "growth": "98.1%"}
{"smiles": "CO[C@H]1C[C@@H]2CC[C@@H](C)[C@@](O)(O2)C(=O)C(=O)N2CCCC[C@H]2C(=O)O[C@H]([C@H](C)C[C@@H]2CC[C@@H](O)[C@H](OC)C2)CC(=O)[C@H](C)C=C(C)[C@@H](O)[C@@H](OC)C(=O)[C@H](C)C[C@H](C)/C=C/C=C/C=C1C", "growth": "146%"}
{"smiles": "c1cc[n+](C2c3ccccc3C([n+]3ccccc3)c3ccccc32)cc1", "note": "(stereo not given)", "growth": "68.2%"}
{"smiles": "O=[N+]([O-])c1ccc(Sc2ccncn2)c([N+](=O)[O-])c1", "growth": "90.5%"}
{"smiles": "CCCCCCCCO", "growth": "103%"}
{"smiles": "Cc1cc(C(C)(C)C)cc(C)c1Br", "growth": "99.4%"}
